Source: PubChem
Rows were chosen to be rich in hits. Some 8.9% of all compounds tested hit in one or more screens of this group.
D3 antag – blocks the human D3 dopamine receptor | P35462 | D3R cells, DiscoveRx beta-arrestin luminescence, antagonist mode; hits give low values | max response, negative = inhibition, % | 360,000 compounds, 2.5% hits; in the data active = max response below about -50%; inconclusive = no clear call, values can overlap the other calls; note: % is set by controls: 0 for no effect and ±100 for the full control effect
Target sequence (P35462 whole entry, looked up): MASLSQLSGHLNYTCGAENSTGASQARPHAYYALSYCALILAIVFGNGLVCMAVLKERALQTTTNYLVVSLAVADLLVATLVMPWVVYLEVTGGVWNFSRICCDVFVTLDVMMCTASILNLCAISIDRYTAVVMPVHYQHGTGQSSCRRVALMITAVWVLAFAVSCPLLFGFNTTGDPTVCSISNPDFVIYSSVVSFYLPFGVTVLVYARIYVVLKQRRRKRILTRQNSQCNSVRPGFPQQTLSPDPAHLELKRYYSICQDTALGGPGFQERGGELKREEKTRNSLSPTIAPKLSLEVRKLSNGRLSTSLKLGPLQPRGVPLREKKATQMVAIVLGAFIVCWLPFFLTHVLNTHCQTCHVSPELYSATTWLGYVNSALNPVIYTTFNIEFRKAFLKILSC
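Cells expressing the human receptor were seeded at 1500 cells/well, incubated overnight at 37 degrees C in 5% CO2, then exposed to library compounds with dopamine controls for 90 minutes at 37 degrees C before luminescent detection.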
KB-V1 MDR tox – KB-V1 MDR subline cytotoxicity | KB-V1 MDR cells viability, CellTiter-Glo, 72 h | Potency, µM (series often up to 46.1 µM), hits mostly cytotoxic | 400,000 compounds, 3.4% hits | AID 1347076; note: potency is the fitted concentration of half-maximal effect; % is set by controls: 0 for no effect and ±100 for the full control effect; nearly all actives have a fitted effect of over 60% in size
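Cells of the MDR subline KB-V1 are plated, dosed with compound at multiple concentrations, and incubated 72 h at 37 degrees C; CellTiter-Glo is then added and luminescence read after 10 min.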
MCF10A rereplic – inducers of DNA re-replication in MCF 10A breast cells. Potency, µM (doses to about 46.1 µM), for the others: at the top dose activity, positive = re-replication, most hits filed as activators. 350,000 compounds, 2.9% hits. AID 624296. MCF 10A DNA re-replication, Hoechst nuclear intensity, 48 h; note: potency is the fitted concentration of half-maximal effect; % of control where 0% means no effect; nearly all actives have a fitted effect of over 50% in size
KB-3-1 cytotox – KB-3-1 parental cell cytotoxicity; Potency, µM (series often up to 46.1 µM), most hits filed as cytotoxic; 400,000 compounds, 1.4% hits; KB-3-1 viability, CellTiter-Glo ATP luminescence, 72 h; AID 1347075; note: potency is the fitted concentration of half-maximal effect; % is set by controls: 0 for no effect and ±100 for the full control effect; nearly all actives have a fitted effect of over 60% in size
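Cytotoxicity measured as CellTiter-Glo luminescence after 72 h at 37 C. Compound titrations were pinned onto drug-naive KB-3-1 parental adenocarcinoma cells grown in DMEM with 10% FBS, and normalized data fitted to concentration-response curves.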
SW480 rereplic – DNA re-replication induction in SW480 cells. SW480 DNA re-replication, Hoechst DNA content imaging, 48 h. Potency, µM (top dose mostly 46.1 µM), without a hit: top-dose re-replication activation, actives largely listed as activators. 340,000 compounds, 1.8% hits; note: potency is the fitted concentration of half-maximal effect; % of control where 0% means no effect; nearly all actives have a fitted effect of over 55% in size
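Image-based read-out: total Hoechst fluorescence of nuclei (405 nm excitation, 500-530 nm emission), with hits raising the fraction of high-intensity nuclei. SW480 colon cells incubated 48 hr with compounds at 37 C.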
DRD3 agonist – D3 dopamine receptor (human) agonism; 410,000 compounds, 0.58% hits; max activation, %; D3R DiscoveRx beta-arrestin cells, luminescence, 90 min; P35462; AID 652048; in the data active = max activation above about 30%; note: 0% is about no effect
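Agonist mode: compounds and dopamine controls were applied to plated cells for 90 min at 37 degrees C after an overnight attachment at 1500 cells/well. Luminescent read-out followed 30 - 60 minutes at room temperature with DiscoveRx detection reagent.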
Active calls of the source: *; i = inactive; ? = inconclusive; nt = no result shown; [ ] = remark or other dose. Unless noted, calls come from the whole dose curve; as a rule, active = well fitted curve in the direction sought with a large enough effect; inconclusive = small, poorly fitted or top-dose-only effect, or another doubt; inactive = no such curve, though single readings can be large; an effect the other way counts as inactive or inconclusive.

SMILES	D3 antag	KB-V1 MDR tox	MCF10A rereplic	KB-3-1 cytotox	SW480 rereplic	DRD3 agonist
CC1CN(S(=O)(=O)c2cccc3nsnc23)CC(C)O1 (centres undefined)	10.6	i	18.4µM*	?	21.4%	4.0
O=C(COC(=O)c1ccccc1)NC1CCCC1	-4.1	i	-1.7%	i	0.1%	1.0
COc1cc(NS(=O)(=O)c2ccc(OC)c(C)c2C)c(OC)cc1Cl	6.5	i	?	3.26µM*	5.62µM*	-0.6
N#Cc1ncc(-c2ccc3c(c2)OCCOCCOCCOCCO3)nc1C#N	6.1	i	18.4µM*	?	?	-9.9
COc1ccc(CCn2c(=N)c(C(=O)NCCN3CCOCC3)cc3c(=O)n4cccc(C)c4nc32)cc1OC	17.4	i	?	i	16.4µM*	-3.5
C=C1C=C(C(F)F)n2ncc(C(=O)NCc3ccc(F)cc3)c2N1	nt	i	nt	i	nt	nt
O=C(NCC(c1ccc(Cl)cc1)N1CCCCC1)c1ccccc1 (centres undefined)	nt	i	nt	i	nt	-21.8
O=C(Nc1nnc(N2CCCCCC2)s1)Nc1cc(F)ccc1F	nt	i	nt	i	nt	-9.5
Cc1cc(C)cc(NC(=O)N2CCN(C)c3ncccc32)c1	nt	i	nt	i	nt	-2.4
COc1cc2c(cc1NC(=O)c1cc(-c3cccnc3)nc3ccc(C)cc13)oc1ccccc12	15.8	i	?	i	21.2%	56.1*
C=CCn1c(=N)c(C(=O)NCCCOC)cc2c(=O)n3cccc(C)c3nc21	-17.7	i	4.11µM*	i	?	-8.3
Cc1cc(/C=C2\C(=N)N3N=C(c4ccco4)SC3=NC2=O)c(C)n1Cc1ccccc1	-1.8	i	20.6µM*	?	-1.4%	4.7
O=C(COc1ccccc1C(=O)Nc1ccccc1)Nc1ccc(-c2ccccc2)cc1	nt	i	nt	i	nt	nt
CC(=O)Nc1ccc(-c2ccnc3c2CC(C(=O)NCC2CCOCC2)O3)cc1 (centres undefined)	2.2	i	nt	5.8µM*	nt	-6.5
CCC1=Nc2cc(C(=O)NC3CCCC3)ccc2Sc2ccc(Br)cc21	nt	nt	nt	nt	nt	0.3
Cc1c(C(=O)N2CCN(c3ccccn3)CC2)cccc1[N+](=O)[O-]	1.3	?	-0.3%	i	-1.6%	2.5
O=C(NCc1ccccc1Cl)c1ccc(NC(=O)N2CCSc3ccccc32)cc1	nt	i	nt	i	nt	-0.1
COCCOC(=O)C1=C(C)NC(C)=C(C(=O)OC/C=C/c2ccccc2)C1c1cccc([N+](=O)[O-])c1 (centres undefined)	nt	nt	-1.7%	nt	29.9µM*	3.1
COc1ccc(-c2cc(=O)c3cc(OC)ccc3[nH]2)cc1	6.0	i	-4.9%	i	-9.1%[9.22 µM]	-9.5
O=C(NCC1CCN(Cc2cccc(F)c2)CC1)c1cc2ccc3cccnc3c2[nH]1	nt	i	nt	?	nt	-19.6
Cc1ccc(C)c(N2CCN(C(=O)c3cc(C)nc4c3c(C)nn4-c3ccccc3)CC2)c1	nt	i	nt	i	nt	-11.8
CN(C)C1=NCCN1CCCC1CCCCC1	-11.8	i	?	i	23.1µM*	-15.0
COc1cc(OC)c2c(-c3cccc(-c4ccoc4)c3)cc(=O)oc2c1	38.3	i	7.31µM*	i	?	-3.9
Cc1nnc(SCC(=O)Nc2ccc([N+](=O)[O-])cc2)n1CC1CCCO1 (centres undefined)	-8.5	i	3.0%	i	23.1µM*	-5.8
Cc1nn(-c2ccccc2)c(C)c1NC(=O)COc1ccc2ccccc2c1	20.7	14.6µM*	?	?	0.6%	31.3*
CN(C)C1=NCC(CSC(=N)N)S1 (centres undefined)	-10.9	i	?	i	8.2µM*	1.3
Cn1c(-c2ccc3c(c2)OCO3)cnc1NCc1ccccc1	10.4	13µM*	25.9µM*	?	?	-17.5
CCN(CC)C(=O)Cn1cc(S(=O)(=O)CC(=O)Nc2ccc(F)cc2)c2ccccc21	0.4	i	-4.2%	i	-3.4%	6.0
COc1ccccc1CNc1nc2ccccc2n1CCN1CCCCC1	?	?	9.3%	i	6.3%	-6.1
